Common to all, as to test: NCI-60 one-dose screen, 48 h (100 = growth as untreated, 0 = no growth, -100 = all killed)
Common to all, as to conditions: 10 µM unless noted

Assay [1] relates to T-47D breast.
Assay [2] has as its system BT-549 breast.
For assay [3], the system named is MDA-MB-435 melanoma.
Assay [4] deals with SW-620 colon.
Assay [5] concerns MCF7 breast.
Assay [6] deals with HCT-116 colon.
Assay [7] has as its system HCC-2998 colon.
Assay [8] has as its system KM12 colon.

The structures appear in SMILES notation. The panel holds about 83,000 compounds, 20% with a hit somewhere; the sample as a whole holds those more often.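 Assay: single dose, 48 h. Readout: percent growth (0 = no net growth; negative = cell death). Active: <10.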 Unmarked numbers belong to inactive results. Calls of active or inactive are those of the source.

Consider `C[C@@H]1CC[C@@H]2[C@@H]1[C@H](OC(=O)/C=C/c1ccccc1)[C@]1(CCCOCCOCCOCCOC(=O)CCCC[C@@H]3SC[C@@H]4NC(=O)N[C@@H]43)C[C@@H](OC(=O)CO)[C@@]2(C)O1`, for which the growth was 92.4% in assay [1]; 99.4% in assay [2]; 99.7% in assay [3]; 102% in assay [4]; 102% in assay [5]; 92.7% in assay [6]. Further, the growth in assay [7] is 104%; in assay [8] it was 102%.
For the compound `COc1cc(-c2ccc(-c3ccc(C(=N)N)nc3)s2)cc(OC)c1OC`, the growth was 66.2% in assay [1]; 89.8% in assay [2]; 37.1% in assay [3]; 29.2% in assay [4]; -1.33% (active) in assay [5]; 0.952% (active) in assay [6]. For the same compound, the growth is 12.1% in assay [7] and 49.1% in assay [8].
As to `COc1cc(-c2ccc(N=Nc3c(O)c(C(=O)Nc4ccccc4OC)cc4ccccc34)c(OC)c2)ccc1N=Nc1c(O)c(C(=O)Nc2ccccc2OC)cc2ccccc12`, the growth in assay [1] was 103%; in assay [2] it was 90.2%; in assay [3] it was 99.9%; in assay [4] it was 91.8%; in assay [5], 91.1%; in assay [6], 81.8%. The growth is 97.7% in assay [7] and 94.8% in assay [8].
`CN(C)CCCCNc1ccc(NCCCCN(C)C)c2c1C(=O)c1c(O)ccc(O)c1C2=O`: the growth in assay [1] was 97.1%; in assay [2], 92%; in assay [3], 92.7%; in assay [4], -72.6% (active); in assay [5], -81.6% (active); in assay [6] it was -66.7% (active). The growth was -86% (active) in assay [7] and -89.3% (active) in assay [8].
As to `O=C(CC1Sc2ccccc2NC1=O)NNc1ccc(F)cc1` (stereo not drawn), the growth is 66.4% in assay [1]; 88.6% in assay [2]; 31% in assay [3]; 106% in assay [4]; 84.7% in assay [5]; 71.6% in assay [6]. The growth in assay [7] is 63.7%; in assay [8], 77.4%.
Consider `COc1ccc(/C=C(\C#N)n2nnc3ccccc32)cc1`, for which the growth in assay [1] is 50.1%; in assay [2], 21.6%; in assay [3], -40.1% (active); in assay [4], 12.8%; in assay [5], 9.96% (active); in assay [6], 4.97% (active). In addition, the growth in assay [7] is -2.35% (active); in assay [8] it was 1.79% (active).
In the case of `Cc1c(C(=O)O)nnn1-c1nccs1`, the growth was 90.4% in assay [1]; 96.4% in assay [2]; 96.2% in assay [3]; 94% in assay [4]; 99.6% in assay [5]; 89.5% in assay [6]. The results for the growth in assay [7] and in assay [8] were 113% and 98.8%, respectively.
For the compound `COc1cc2ccccc2cc1C(=O)NC(=S)Nc1ccc(-c2nc3ccccc3[nH]2)cc1`, the growth in assay [1] was 76.9%; in assay [2], 45.6%; in assay [3], 80.2%; in assay [4], 80.5%; in assay [5], 59%; in assay [6], 82%. Also, the growth in assay [7] is 96.3%; in assay [8], 68.2%.
With `COc1ccc(/C(C)=C(\c2ccc(Cl)cc2)c2ccc(OCCCN(C)C)cc2)cc1F`, the growth was 67.5% in assay [1]; 88.3% in assay [2]; 29.4% in assay [3]; 38.3% in assay [4]; 13% in assay [5]; 21.2% in assay [6]. Also, the growth is 48.2% in assay [7] and 29.2% in assay [8].
As to `CC(=O)Nc1ccc2c(c1)Cc1c(F)cccc1-2`, the growth in assay [1] is 76.6%; in assay [2], 109%; in assay [3], 107%; in assay [4], 102%; in assay [5], 35.9%; in assay [6], 108%. Besides, the growth in assay [7] was 94.2%; in assay [8] it was 91.5%.
Consider `O=C1N(c2ccccc2)C(=S)N[C@]12[C@H](c1ccccc1)C1CCCN1[C@]21C(=O)NC2C=CC(Cl)=C[C@H]21` (stereo partly drawn), for which the growth in assay [1] is 79.6%; in assay [2], 90.2%; in assay [3] it was 112%; in assay [4] it was 101%; in assay [5], 99.1%; in assay [6] it was 78.1%. For the same compound, the growth in assay [7] was 103%; in assay [8], 100%.
Turning to `O=C(c1ccccc1)c1ccc(N2C(=O)C3C4c5ccccc5C(/C=C/C(=O)c5ccccn5)(c5ccccc54)C3C2=O)cc1` (stereo not drawn), the growth in assay [1] is 27%; in assay [2], 22.2%; in assay [3] it was 4.74% (active); in assay [4] it was 3.76% (active); in assay [5], 19%; in assay [6] it was -27.4% (active). Moreover, the figures for the growth in assay [7] and in assay [8] were 25.3% and 9.88% (active), respectively.
As for `CCCCCOC(=O)c1ccc(NC(=O)CNCC(C)C)cc1`, the growth in assay [1] was 88.8%; in assay [2], 91.8%; in assay [3] it was 99.2%; in assay [4] it was 98.5%; in assay [5], 94.3%; in assay [6] it was 84.9%. The growth in assay [7] was 97.9%; in assay [8], 104%.
Consider `COc1ccc2cc(-c3ccc(C(=O)NN)c(C)n3)ccc2c1`, for which the growth was 79.5% in assay [1]; 88.9% in assay [2]; 99.9% in assay [3]; 107% in assay [4]; 90.4% in assay [5]; 93.7% in assay [6]. Besides, the growth in assay [7] is 99.6%; in assay [8] it was 103%.
For `O=C1c2ccccc2C(=O)c2cc(Cn3cc[n+](Cc4ccc5ccccc5c4)c3)ccc21`, the growth in assay [1] is 70.1%; in assay [2] it was 60.1%; in assay [3], 84.8%; in assay [4], 84.2%; in assay [5] it was 59.2%; in assay [6], 84.3%. Besides, the figures for the growth in assay [7] and in assay [8] were 79.1% and 77.8%, respectively.
Turning to `Cc1cc(-c2ccccc2)cc(SC#N)[n+]1[O-]`, the growth in assay [1] is 46.2%; in assay [2], 52.2%; in assay [3], 47.5%; in assay [4] it was 38.1%; in assay [5] it was 23%; in assay [6] it was 36%. The growth in assay [7] was 62%; in assay [8], 37.7%.

Source of the values: PubChem BioAssay (NCI).
